# Source: PubChem
# Hits are enriched below; roughly 4.6% of the tested compounds scored in any of these assays.
# TRHR ag = qHTS for Small Molecule Agonists and Allosteric Enhancers of Human TRH Receptor: Primary Screen for Agonists; activation, % at 2 µM; Thyrotropin-releasing hormone receptor (Homo sapiens), P34981; 0.18% of 360,000 active; TRHR cells, calcium flux fluo-8, FDSS agonist mode; note: 0% is about no effect
# Target sequence (P34981 whole entry, looked up): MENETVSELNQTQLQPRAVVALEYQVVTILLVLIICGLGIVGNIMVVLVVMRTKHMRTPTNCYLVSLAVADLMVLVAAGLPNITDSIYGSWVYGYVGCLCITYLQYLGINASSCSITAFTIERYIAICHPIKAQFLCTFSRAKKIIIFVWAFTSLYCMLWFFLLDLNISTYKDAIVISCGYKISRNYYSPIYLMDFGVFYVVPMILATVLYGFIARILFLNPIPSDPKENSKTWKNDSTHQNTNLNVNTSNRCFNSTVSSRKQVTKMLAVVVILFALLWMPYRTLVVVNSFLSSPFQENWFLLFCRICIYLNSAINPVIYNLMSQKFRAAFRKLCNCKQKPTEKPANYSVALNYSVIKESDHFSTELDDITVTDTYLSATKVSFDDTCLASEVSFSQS
#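 Read-out: compound-evoked intracellular calcium rise in TRHR cells, fluo-8 dye, kinetic FDSS fluorescence at 1 s/cycle following a 10-cycle baseline. Cells cultured overnight before dye loading (30 min–1.5 h, RT).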
# D1 antagonist = Antagonist of Human D 1 Dopamine Receptor: qHTS. D(1A) dopamine receptor (Homo sapiens), P21728. HEK293 TREx D1 cells, calcium flux, dopamine EC80; stronger effect = lower value. activity change, negative = inhibition, % at 10 µM. 3.2% of 360,000 active; in the data active = activity change below about -30%; note: % is set by controls: 0 for no effect and ±100 for the full control effect
#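 Antagonism measured as reduced calcium response to an EC80 dopamine addition following 180 s compound pre-read; cells were inducible HEK293 Trex D1 plated overnight at 30 C, read kinetically at 1 cycle/sec.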
# TRHR enhancer = qHTS for Small Molecule Agonists and Allosteric Enhancers of Human TRH Receptor: Primary Screen for Enhancers; Thyrotropin-releasing hormone receptor (Homo sapiens), P34981; TRHR cells, fluo-8 calcium fluorescence, EC20 TRH enhancement; enhancement, % at 2 µM; 0.66% of 360,000 active; AID 493056, 2011; in the data active = enhancement above about 30%; note: 0% is about no effect
#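 TRHR-expressing cells loaded with fluo-8 calcium dye were read kinetically (ex 480/em 530) during compound addition, then stimulated with an EC20 of TRH (10 nM final). Enhancement of the Gq-mediated intracellular calcium response was scored.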
# D1 ag = Allosteric Agonists of the Human D1 Dopamine Receptor: qHTS. D(1A) dopamine receptor (Homo sapiens), P21728. AID 504660, 2011. 1% of 360,000 active. activation, % at 2 µM. HEK293 T-REx D1 cells, calcium flux, agonist mode; note: 0% is about no effect
#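 Tetracycline-induced HEK293 TREx D1 cells, force-coupled to calcium signalling, were dye-loaded with a no-wash calcium kit. Compound was pin-added after a 10 s baseline. Fluorescence was read kinetically at 1 cycle/s for 180 s, with calcium rises flagged as agonism.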
# D1 PAM = Potentiators of Human D1 Dopamine Receptor: qHTS; D(1A) dopamine receptor (Homo sapiens), P21728; HEK293 TREx D1 cells, calcium flux, dopamine EC20 potentiation; potentiation, % at 10 µM; 0.036% of 360,000 active; AID 504651, 2011; in the data active = potentiation above about 30%; note: 0% is about no effect
# * = called active by the depositor. Cut-off read from the data, not from the text of the source, unless noted: active = activation above about 30%; inactive = the rest.
SMILES,TRHR ag,D1 antagonist,TRHR enhancer,D1 ag,D1 PAM
CCn1cc(C(=O)NCCCOC(C)C)c(=O)c2cc(S(=O)(=O)N3CCc4ccccc4C3)ccc21,-1.0,-1.3,11.6,1.0,-1.1
COc1ccc([N+](=O)[O-])cc1NC(=O)CS(=O)(=O)c1ccc(C)cc1,-0.8,11.2,-3.1,3.3,-0.5
O=C(/C=C/c1ccco1)Nc1ccc(-c2nc3ccccc3[nH]2)cc1,-0.1,-29.6,-5.0,1.0,-6.3
CCOC(=O)C1=C(C)NC(SCC(N)=O)=C(C#N)C1c1cccs1 (stereo not given),-0.9,34.8,8.6,2.0,-5.0
COc1cc(CNCc2ccncc2)cc(Br)c1OCc1ccccc1F,-0.9,-30.9*,4.1,10.2,-5.2
Cc1cccc(C)c1Nc1nnc(SCC(=O)NCc2cccs2)s1,-1.0,-5.6,1.8,7.2,-4.2
Cc1sc2ncn(CC(=O)NCC3COc4ccccc4O3)c(=O)c2c1S(=O)(=O)N1CCOCC1 (stereo not given),0.1,-0.4,2.0,3.3,-4.6
O=C(Nc1cccc(NC(=O)c2cccc([N+](=O)[O-])c2)n1)c1cccc([N+](=O)[O-])c1,0.1,-33.7*,-7.2,4.2,-8.7
CCn1cc(/C=C/c2cc[n+](C)cc2)c2ccccc21,-1.0,-9.2,8.3,69.1*,-6.9
CCc1ccc(NC(=O)c2sc(-n3nc(C)c(Cc4ccc(OC)cc4)c3C)nc2C)cc1,-1.0,-2.7,1.4,-0.3,0.9
Cc1cc(NC(=O)Nc2nc3c(s2)CCCCCC3)ccc1Br,-0.1,1.6,-0.9,6.3,-0.6
COC(=O)c1sccc1NC(=O)C1CC1,0.3,-76.3*,13.3,-0.3,-2.1
COc1ccccc1OCCNC1CCCC1,-0.1,-5.7,5.3,2.2,-8.4
CCc1ccccc1NS(=O)(=O)c1ccc2[nH]cc(C(=O)N(CC(C)C)CC(C)C)c(=O)c2c1,0.4,-53.9*,6.1,0.5,-0.3
COc1ccccc1CNC(=O)CCc1c(C)c2cc3c(C)coc3cc2oc1=O,-1.3,-0.6,2.6,3.2,-0.9
O=C(C1=NN(c2ccccc2)C2C(=O)N(c3ccccc3Cl)C(=O)C12)c1ccccc1 (stereo not given),58.2*,-9.5,4.6,192.9*,-4.8
COc1ccc(NC(=O)CC2C(=O)N(c3ccc(C)cc3)C(=O)N2C2CCCC2)cc1 (stereo not given),0.0,-4.8,1.2,-0.1,-3.7
Cn1c(=O)c2c(-c3ccc(Br)cc3)n(Cc3ccc(F)cc3)cc2n(C)c1=O,-1.8,-12.6,12.3,0.6,1.6
COc1ccc(CCNC(=O)C(=O)NCC2OCCN2S(=O)(=O)c2ccc(OC)cc2)cc1 (stereo not given),-0.8,-35.1*,1.3,12.3,-7.2
COc1ccccc1CNS(=O)(=O)c1ccc2c(c1)N(C(C)=O)CCO2,0.0,-5.3,7.9,-0.6,2.0
COc1cccc(NC(=O)Cn2c(=O)n(-c3cccc(OC)c3)c(=O)c3c4c(sc32)CCCC4)c1,1.2,-8.0,-1.3,2.2,2.4
CCCC1(c2ccccc2)NC(=O)N(CC(=O)c2[nH]c(C)c(C(=O)OCC)c2C)C1=O (stereo not given),-1.3,42.3,5.0,39.3*,3.7
CCS(=O)(=O)N1CCCc2cc(C(=O)Nc3cc([N+](=O)[O-])ccc3C)ccc21,0.0,2.6,-0.3,-0.5,-1.6
COc1ccc(-n2cc(CNC3CCN(C)CC3)c(-c3cccc(F)c3)n2)cc1,8.1,1.7,8.6,46.2*,-2.1
Nc1c(C(=O)c2ccc(Cl)cc2)sc2nsc(SCCN3CCOCC3)c12,27.5,-25.5,-4.8,102.6*,-1.1
SMILES,TRHR ag,D1 antagonist,TRHR enhancer,D1 ag,D1 PAM
Cc1ccsc1C(=O)OCC(=O)Nc1cccc(S(=O)(=O)NC2=NCCCCC2)c1,-0.5,-42.3*,-4.2,5.4,0.7
Cc1csc(NC(=O)c2ccc(Cn3nc(C)c(Br)c3C)o2)n1,-0.8,-14.0,-9.1,1.8,-5.5
CN1CCCN(C(=O)CC(c2ccccc2)c2ccccc2)CC1,-1.1,7.9,-1.3,-0.3,-4.1
CCCCNC(=S)Nc1ccc(C(F)(F)F)cc1,0.3,-33.3*,-4.9,22.2,-5.8
O=C(Nc1noc2ccccc12)c1ccc(F)cc1,0.5,3.6,46.0*,3.3,-0.1
Cc1cccc(NC(=O)CCNS(=O)(=O)c2ccc(Cl)cc2)c1,-0.4,0.4,20.1,1.0,-3.4
NC(=O)c1c(NC(=O)C2CCCO2)sc2c1CCCC2 (stereo not given),0.8,-14.6,9.9,-0.1,-6.1
CC(=O)c1ccc(S(=O)(=O)NCc2cccnc2)cc1,-0.3,-25.3,5.1,1.6,4.2
Cc1ccc2nc(N(CCCN(C)C)C(=O)CN3C(=O)c4ccccc4C3=O)sc2c1,2.6,-19.7,0.8,44.2*,-15.2
Cc1cccc(NC(=O)CCC(=O)N/N=C/c2ccco2)c1C,-0.3,-11.9,33.5*,0.7,-7.8
O=C(NCc1ccc(F)cc1)c1nnc(Cc2cccc(F)c2)o1,1.8,16.4,0.0,23.1,1.0
O=C(NCc1nnnn1-c1ccc(F)cc1)C1CC(=O)N(c2ccc(F)cc2)C1 (stereo not given),0.4,-30.1*,-6.6,-0.3,-0.5
CCN(CC)c1ccc(N)cc1S(=O)(=O)Nc1ccccc1OC,-2.9,-31.5*,5.0,1.5,-16.6
COc1ccc(C(=O)COC(=O)CCN2C(=O)C3CC=CCC3C2=O)c(OC)c1 (stereo not given),-0.8,-4.0,6.6,-0.2,1.4
Clc1ccc2c(c1)C(N1CCNCC1)=Nc1ccccc1O2,0.5,-71.2*,8.4,19.8,-5.8
C=CCNC(=O)C1CC(=O)N(c2ccc(OCC(=O)Nc3ccc(OC)cc3)cc2)C1 (stereo not given),0.5,15.6,1.5,-0.7,-1.4
CCc1ccc(-n2c(=O)c3cccnc3n2CC(=O)NCc2ccc(C)cc2)cc1,0.0,14.0,-4.2,6.4,-4.8
C=CCn1cc(CN2CCC(C(=O)Nc3cccc(-c4cccc(Cl)c4)c3)CC2)c(C)n1,3.5,-35.0*,0.9,27.0,-16.6
COc1ccc(C(=O)C2CCCN(Cc3cn[nH]c3-c3ccccc3)C2)cc1OC (stereo not given),-0.1,-30.5*,-3.6,5.3,-5.9
Clc1ccc(OCc2nnc(SCc3nnc(-c4ccccc4)o3)o2)c(Cl)c1,-0.3,-18.0,12.9,35.1*,-2.5
